Ecoli rRNA inh: reduced GFP signal of wild-type E. coli, primary screen, bacterial rRNA inhibitor project, GFP/RFP fluorescence, OD600, single point. 350,000 compounds, 1.6% hits. AID 720706, 2013. GFP signal change (wild-type ribosome), % (no concentration beside the values). E. coli WT GFP vs humanized-ribosome RFP mutants, 24 h; active compounds read low; DMSO median 0, no signal -100;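 active means significant combined selectivity score with lowered wild-type GFP, culture density cut under 30%, mutant RFP and density less affected; inactive means any of these conditions unmet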
PvdQ acylase: P. aeruginosa PvdQ acylase inhibitors, primary screen, biochemical, fluorescence, plate reader and imaging, single point; PvdQ acylase [Pseudomonas aeruginosa LESB58]; purified PvdQ acylase; inhibition, % at 10 µM; 340,000 compounds, 0.063% hits; AID 488965, 2010; in the data active means inhibition above about 30%, passing the limit was not always enough
ERAP1 HTS inh: human ERAP1 aminopeptidase inhibitors, primary screen, biochemical, single point, plate reader; Endoplasmic reticulum aminopeptidase 1 (Homo sapiens), Q9NZ08; recombinant ERAP1, Leu-AMC fluorescence, 60 min; inhibition, % at 10.7 µM; 340,000 compounds, 0.15% hits;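 active means mean replicate inhibition of at least 30%, or all replicates individually reaching that 30% level; inactive means mean below 30% and not every replicate reaching it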
Target sequence (Q9NZ08 whole entry, looked up): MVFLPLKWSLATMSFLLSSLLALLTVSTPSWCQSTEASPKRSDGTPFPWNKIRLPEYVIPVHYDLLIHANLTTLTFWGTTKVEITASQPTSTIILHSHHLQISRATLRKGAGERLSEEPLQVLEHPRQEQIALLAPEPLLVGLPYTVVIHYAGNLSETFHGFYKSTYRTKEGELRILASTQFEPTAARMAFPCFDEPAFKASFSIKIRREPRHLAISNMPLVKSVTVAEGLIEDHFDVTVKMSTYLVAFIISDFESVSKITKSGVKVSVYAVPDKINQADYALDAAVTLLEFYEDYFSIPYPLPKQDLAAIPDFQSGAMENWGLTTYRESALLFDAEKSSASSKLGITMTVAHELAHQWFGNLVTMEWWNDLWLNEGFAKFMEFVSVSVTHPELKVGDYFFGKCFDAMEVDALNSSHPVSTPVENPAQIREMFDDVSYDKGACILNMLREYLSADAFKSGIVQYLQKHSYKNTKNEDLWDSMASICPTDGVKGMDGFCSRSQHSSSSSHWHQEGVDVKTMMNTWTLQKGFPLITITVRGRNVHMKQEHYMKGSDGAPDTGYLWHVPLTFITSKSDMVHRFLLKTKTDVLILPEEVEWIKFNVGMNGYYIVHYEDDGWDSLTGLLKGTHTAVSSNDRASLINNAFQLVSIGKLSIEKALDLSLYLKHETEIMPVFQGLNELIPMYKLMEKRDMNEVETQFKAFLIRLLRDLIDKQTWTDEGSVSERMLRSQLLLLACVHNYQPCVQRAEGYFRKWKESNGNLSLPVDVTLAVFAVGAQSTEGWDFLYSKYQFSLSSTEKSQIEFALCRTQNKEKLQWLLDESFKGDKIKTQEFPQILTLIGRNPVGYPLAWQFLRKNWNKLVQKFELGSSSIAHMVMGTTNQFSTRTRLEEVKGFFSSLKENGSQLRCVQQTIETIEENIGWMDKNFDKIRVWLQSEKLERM
ARNT-TACC3 inh: disruptors of ARNT/TACC3 protein interaction, primary screen, biochemical, AlphaScreen, single concentration; Transforming acidic coiled-coil-containing protein 3 (Homo sapiens), Q9Y6A5; AlphaScreen His-ARNT PAS-B/GST-TACC3 binding, luminescence; TACC3 fragment carries E629A point mutation; inhibition, % at 9.99 µM; 390,000 compounds, 0.66% hits;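 active means mean inhibition of replicates at least 50% and at least half of replicates each reaching 50%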
CFTR F508del cor: F508del CFTR correction, initial screen, CFBE line, single point; CFBE cells, YFP halide quenching; stimulated with forskolin plus potentiator P3; % fluorescence drop versus neutral controls; activity (quench increase), % at 7.58 µM; 350,000 compounds, 0.36% hits;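 active means mean added fluorescence quench of at least 8% versus neutral control, with both replicates also reaching 8%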;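 further: cells transiently co-express mutant CFTR-F508del with the halide-sensitive YFP; corrector assay measuring rescue of mutant channel to the surface after 24 h compound exposure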
Numbers stand for hits; – = inactive; · = no result given; + = active, no number. Only some compounds are listed: those with a hit (about 2.1% of all), similar ones and a draw of the others.

SMILES	Ecoli rRNA inh	PvdQ acylase	ERAP1 HTS inh	ARNT-TACC3 inh	CFTR F508del cor
O=C(Cn1cc(C(=O)c2ccco2)c2ccccc21)Nc1ccccc1F	-22	–	–	–	–
CC(C)NC(=O)N(C)C[C@H]1Oc2cc(C#CC3CC3)ccc2S(=O)(=O)N([C@@H](C)CO)C[C@@H]1C	–	·	–	–	–
CC(C)NC(=O)N(C)C[C@@H]1Oc2ccc(NS(=O)(=O)c3cccs3)cc2C(=O)N([C@@H](C)CO)C[C@@H]1C	–	·	·	·	–
C[C@@H]1CN([C@@H](C)CO)C(=O)c2cc(NC(=O)NC3CCCCC3)ccc2O[C@@H](C)CCCCO[C@H]1CN(C)S(=O)(=O)c1cn(C)cn1	–	·	–	–	–
N#Cc1cccc(-c2ccc3c(c2)[C@H]2[C@H](CCN2Cc2ccncc2)[C@H](CO)N3)c1	–	·	–	14	–
COc1cc(C(=O)N/N=C(\C)c2ccccn2)cc(OC)c1OC	–	–	–	–	–
Cc1cc(N2CCC(C)CC2)c(F)cc1[N+](=O)[O-]	·	–	·	–	·
COc1cc(/C=N/NC(=O)c2cc(-c3c(C)nn(-c4ccccc4)c3C)n[nH]2)ccc1O	–	–	–	·	13.6
COC(=O)c1ccc(/C=C/c2c(-c3ccc(OC)cc3)oc3ccc(N4CCOCC4)cc23)cc1	–	–	–	–	9.6
Cc1cccc2sc(NNC(=O)c3ccc(S(=O)(=O)N4CC(C)CC(C)C4)cc3)nc12 (stereo not given)	–	–	–	48.6	–
CO[C@@H]1CN(C)C(=O)c2ccc(NC(=O)C3CCCCC3)cc2OC[C@@H](C)N(Cc2cccnc2)C[C@@H]1C	–	·	·	·	–
COc1ccccc1-c1cn(CC[C@H]2CC[C@H](NC(=O)C3CCOCC3)[C@H](CO)O2)nn1	–	·	–	–	–
COc1ccc(OC)c(N(CC(=O)Nc2ccccc2)S(=O)(=O)c2ccccc2)c1	–	–	–	–	–
COc1ccc(/C=C(\C#N)c2nc3ccccc3[nH]2)cc1O	–	–	–	–	–
S=C(NCCc1ccccn1)Nc1cc(Cl)cc(Cl)c1	-32	–	–	–	–
CCOc1ccc(NC(=S)N2CCC(C(=O)c3ccc(OC)cc3)CC2)cc1	-13.5	·	–	·	–
C[C@H](CO)N1C[C@H](C)[C@H](CN(C)C(=O)CCCN(C)C)OCCCC[C@H](C)Oc2ccc(NS(=O)(=O)c3cn(C)cn3)cc2C1=O	–	·	–	–	–
Cc1cc(SCc2ccc(Cl)cc2Cl)nc(=O)[nH]1	-31	–	–	–	–
COc1ccc(NCC(=O)N/N=C/c2c(C)nn(Cc3ccccc3)c2Cl)cc1	-14.0	–	–	–	·
S=C(c1ccc(-c2ccc(Br)cc2)o1)N1CCOCC1	-30	·	–	·	–
CCOC(=O)c1c(NC(=O)CN(CC)CC)sc2c1CCC2	–	–	–	–	·
Cc1cccc(NC(=O)c2ccccc2NC(=O)C2CCCCC2)c1C	–	–	–	–	8.1
Nc1[nH]c(=O)nc(Nc2ccccc2)c1N=O	–	–	–	27.7	·
O=C(CCN1CCCCC1)NCC[C@@H]1CC[C@H](NC(=O)Nc2ccc(Cl)cc2)[C@H](CO)O1	–	·	–	–	–
COc1cccc(/C=N/NC(=O)CNC(=O)c2ccc3c(c2)OCCO3)c1O	·	–	·	–	·
SMILES	Ecoli rRNA inh	PvdQ acylase	ERAP1 HTS inh	ARNT-TACC3 inh	CFTR F508del cor
Cc1ccc(C(=O)OCC(=O)NC(C)c2ccccc2)s1 (stereo not given)	–	–	–	–	–
COc1cc(/C=C(\C#N)C(=O)NCCc2ccccc2)cc(OC)c1O	-31	–	·	–	–
Cc1cc(C)cc(N2CC(c3nc4ccccc4n3C)CC2=O)c1 (stereo not given)	–	–	103	–	–
CCOc1ccccc1Nc1ncnc2ccc(Br)cc12	–	–	–	·	–
O=C(NCCSc1ccc(Br)cc1)c1ccccc1	–	–	–	–	–
Cc1noc(C)c1NC(=O)Nc1ccc2c(c1)CC(=O)N([C@H](C)CO)C[C@H](C)[C@@H](CN(C)C)O2	–	·	–	–	–
COc1ccc(C(=O)Nc2nnc(C3=COCCO3)o2)cc1OC	–	–	–	37	–
CCCC(=O)Nc1ccc2c(c1)C(=O)N(C)[C@@H]1CC[C@@H](CC(=O)NCC3CCCCC3)O[C@@H]1CO2	–	·	–	–	–
O=C(c1ccc2c(c1)OCO2)N1CC[C@@H]2[C@H]1c1cc(C#Cc3ccccc3)ccc1N[C@@H]2CO	–	·	·	–	–
CN(C)S(=O)(=O)c1cc(NC(=O)CNCc2ccccc2)ccc1Cl	–	–	–	–	–
O=C(Nc1ccc(NC(=O)c2cccs2)c(Cl)c1)c1ccco1	-27.1	–	–	–	–
CCn1c(C)[n+](CC)c2ccc(S(=O)(=O)NC)cc21	–	–	59.3	–	–
O=C(Nc1ccccc1)N1CCCCN2[C@H](CO)[C@@H](c3ccc(C#CC4CC4)cc3)[C@@H]2C1	–	·	–	+	–
O=C(Cc1cccc2ccccc12)NCCOc1ccccc1F	-39	–	–	–	–
Cc1ccc(OC(=O)N(C)C[C@H]2OCc3ccccc3-c3ccccc3C(=O)N([C@H](C)CO)C[C@H]2C)cc1	–	·	–	–	–
CCNC(=O)Nc1ccc2c(c1)C(=O)N(C)[C@@H]1CC[C@@H](CC(=O)Nc3ccccc3)O[C@H]1CO2	–	·	–	–	–
COc1cc(C(=O)N/N=C(\c2ccccc2)c2ccccn2)cc(OC)c1OC	–	–	–	·	12
OCCN1CCN(C(=S)c2ccc(Cl)c(Cl)c2)CC1	·	–	·	66	·
Cc1ccc(-n2c(CCC(=O)O)ccc2-c2cccs2)cc1	-27.9	–	–	–	–
CO[C@H]1CN(C)C(=O)c2cc(NS(=O)(=O)c3ccccc3C)ccc2OC[C@H](C)NC[C@@H]1C	–	·	–	–	–
COCCN(CCOC)S(=O)(=O)c1ccc(C(=O)Nc2nnc(COC)o2)cc1	–	–	–	–	–
CCc1c(C)c2cc(Cl)c(O)c(CN(C)C)c2oc1=O	–	–	–	–	–
Cc1cccc(Nc2ccc([N+](=O)[O-])cc2C(=O)O)c1	–	–	–	·	–
Cc1nccn1CC(=O)N/N=C/c1c[nH]c2ccccc12	–	–	–	–	–
CO[C@@H]1CN(C)C(=O)c2ccc(NC(=O)c3cnccn3)cc2OC[C@@H](C)N(C(C)=O)C[C@H]1C	–	·	–	–	–
CCn1c(C)[n+](CC)c2ccc(S(=O)(=O)N(C)C)cc21	–	–	38.8	–	–
CCCC(=O)Nc1ccc2c(c1)nc(CN1CCN(C(=O)OCC)CC1)n2CC	–	–	–	–	12
NNc1nc2c(-c3ccc(F)cc3)nnn2c2ccccc12	-16.6	–	–	–	–
CN1CCN(C(=O)C[C@H]2C[C@H]3c4cc(NS(=O)(=O)c5ccc(F)cc5)ccc4O[C@H]3[C@@H](CO)O2)CC1	–	·	·	–	–
Cc1cccc(NC(=O)c2ccc3c(c2)OCCO3)n1	·	37.3	·	–	·

Assay outcomes deposited in PubChem by Broad Institute.
